Compound activity from PubChem BioAssay.
Beta cell apopt = blocks beta cell apoptosis; INS-1E cytokine-induced death, ATP luminescence, 48 h; percent of positive-control rescue, neutral wells zero; protection from apoptosis, % (no concentration beside the values); 300,000 tested, 0.8% active; AID 435005;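 active means Every replicate reaches about 75%, or at least half do and their mean reaches it too, limit read from the data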;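 further: 0% = cytokine-treated negative control wells and 100% = positive control rescue; higher means more ATP so stronger rescue from cytokine killing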
GRIN3A LBD mod = modulators (binders) of human NR3A ligand-binding domain | 340,000 tested, 2.5% active | NR3A LBD differential scanning fluorimetry, Tm shift; 0% = protein alone, 100% = glycine-bound protein | AID 1259313 | Tm shift relative to glycine control, % at 25 µM;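 active means melting temperature shift of at least 10% of the positive control shift, at one fixed dose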
Mdm2-MdmX inh = human Mdm2/MdmX binding inhibition; SaOS-2 split-luciferase Mdm2/MdmX complementation, luminescence; O15151+Q00987; inhibition, % at 8 µM; 330,000 tested, 3% active;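 active means inhibition of at least 50% at 8 µM in the primary screen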
Target sequence (O15151 whole entry, looked up): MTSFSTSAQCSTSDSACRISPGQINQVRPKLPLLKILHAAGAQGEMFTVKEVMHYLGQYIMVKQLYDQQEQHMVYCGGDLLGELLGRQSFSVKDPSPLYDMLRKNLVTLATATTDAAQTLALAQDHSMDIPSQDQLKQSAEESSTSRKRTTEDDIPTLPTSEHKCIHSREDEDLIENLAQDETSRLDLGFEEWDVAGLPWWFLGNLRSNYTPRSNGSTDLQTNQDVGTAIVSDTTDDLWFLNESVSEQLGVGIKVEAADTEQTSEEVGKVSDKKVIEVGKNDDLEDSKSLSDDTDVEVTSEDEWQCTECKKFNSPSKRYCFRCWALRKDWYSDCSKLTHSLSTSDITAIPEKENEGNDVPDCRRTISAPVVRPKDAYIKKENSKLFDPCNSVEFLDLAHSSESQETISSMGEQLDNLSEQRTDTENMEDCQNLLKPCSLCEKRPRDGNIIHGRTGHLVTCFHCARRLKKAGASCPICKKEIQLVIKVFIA
Target sequence (Q00987 whole entry, looked up): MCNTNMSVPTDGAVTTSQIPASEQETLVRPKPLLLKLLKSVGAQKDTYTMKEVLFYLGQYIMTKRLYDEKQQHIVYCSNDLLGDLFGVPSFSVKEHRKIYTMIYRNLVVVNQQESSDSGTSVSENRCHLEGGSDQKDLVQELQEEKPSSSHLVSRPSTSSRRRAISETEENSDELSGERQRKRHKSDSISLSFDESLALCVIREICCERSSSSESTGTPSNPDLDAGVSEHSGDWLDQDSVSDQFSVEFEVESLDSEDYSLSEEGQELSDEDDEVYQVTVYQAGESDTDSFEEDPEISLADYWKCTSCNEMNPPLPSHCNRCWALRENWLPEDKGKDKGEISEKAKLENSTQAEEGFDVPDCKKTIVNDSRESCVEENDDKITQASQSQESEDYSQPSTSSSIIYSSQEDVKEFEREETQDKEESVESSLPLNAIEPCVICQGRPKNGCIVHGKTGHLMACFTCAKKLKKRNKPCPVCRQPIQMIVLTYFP
CSC inhib = blocks cancer stem cells; cancer stem cell-like cells viability, luminescence; inhibition, % at 7.5 µM; 300,000 tested, 1.1% active; in the data active means inhibition above about 75%; tested in HMLE shEcad cells
MPTP inh = permeability transition pore inhibition; inhibition, % at 10 µM; 360,000 tested, 1.4% active; isolated mouse mitochondria, Ca2+ swelling absorbance, 30 min;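 active means inhibition of 50% or more, scaled per plate between neutral and stimulator controls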;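 further: 0% = DMSO wells given calcium and 100% = 1 mM EGTA wells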
Gli-Sufu antag = Gli-Sufu pathway antagonism; Sufu-KO-LIGHT fibroblasts, Gli luciferase reporter luminescence; inhibition, % at 5 µM; 340,000 tested, 0.74% active;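 active means inhibition above about 55%, limit read from the data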;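 further: 0% = DMSO-treated cells and 100% = wells with medium but no cells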
Gli-Sufu confirm = Gli-SUFU antagonism confirmation, single concentration | AID 602428 | 2,500 tested, 40% active | Sufu-KO-LIGHT cells, Gli luciferase reporter, luminescence | shares compounds with Gli-Sufu antag | inhibition, % at 5 µM;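 active means mean inhibition at 5 µM reaching about 45%, limit read from the data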;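 further: plate controls were DMSO-treated cells for no effect and wells lacking cells for full effect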
SufuKO cytotox = cytotoxic in Gli-SUFU antagonist counter-screen; shares compounds with Gli-Sufu antag; Sufu-KO-LIGHT cells cytotoxicity, ATP luminescence; cytotoxicity, % at 5 µM; 2,500 tested, 32% active; AID 651994;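 active means mean cytotoxicity at 5 µM above about 25%, limit read from the data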;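 further: cells exposed to compound overnight for roughly 16 to 18 hours; plate controls were DMSO wells with cells for no effect and medium without cells for full effect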
Wnt3a counter = inhibits Wnt3a reporter, counter-screen for Gli-SUFU antagonists. 2,500 tested, 20% active. Wnt-LIGHT cells, Wnt3a-driven luciferase reporter, luminescence. inhibition, % at 6.25 µM. AID 651995. shares compounds with Gli-Sufu antag;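 active means mean inhibition above about 25%, limit read from the data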
MPTP counter = membrane potential counter-screen of mitochondrial pore inhibitors; shares compounds with MPTP inh; isolated mitochondria, Rhodamine 123 fluorescence; inhibition, % at 10 µM; 5,000 tested, 78% active; AID 624504; in the data active means inhibition above about 22%;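 further: 0% = DMSO vehicle and 100% = positive control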
An asterisk follows results filed as active; x = not tested or not shown. Shown are actives, neighbours in structure and some others; about 6.6% of the full set was active somewhere.

SMILES	Beta cell apopt	GRIN3A LBD mod	Mdm2-MdmX inh	CSC inhib	MPTP inh	Gli-Sufu antag	Gli-Sufu confirm	SufuKO cytotox	Wnt3a counter	others
COC(=O)C1=C(c2cccc(C#N)c2)C[C@@H]2CC[C@H]1N2C(=O)NC1CC1	-4	-1	-9	-13	0	-5	x	x	x
O=c1[nH]c(=O)n(-c2ccc(Br)cc2)c(O)c1C=NCCN1CCCCC1	x	2	23	-20	2	-2	x	x	x
COc1cc([C@@H]2c3cc4c(cc3[C@@H](OC)[C@H]3COC(=O)[C@H]23)OCO4)cc(OC)c1O	0	1	36	49	-2	46	x	x	x
CCOc1cccc(N2C(=O)/C(=C/c3ccco3)C(=O)NC2=S)c1	-4	-1	-4	9	2	55*	12	0	5
CC(=O)c1cn(Cc2ccccc2F)c2ccccc12	x	-1	23	x	73*	59*	49*	36*	19	MPTP counter=70*
CC(=O)c1c(C)n(Cc2ccccc2)c2ccc(O)cc12	-4	1	31	17	8	-6	x	x	x
CCCCn1c(O)c(C(C)=NCCc2ccccc2)c(=O)[nH]c1=O	6	0	3	-3	-15	-40	x	x	x
COc1cc(C=C2C(=O)NC(=O)NC2=O)ccc1OCc1ccc([N+](=O)[O-])cc1	x	-3	x	x	-1	-28	x	x	x
O=c1[nH]c(=S)n(Cc2ccc(F)cc2)c(O)c1C=NCc1cccnc1	-14	-4	0	-1	0	72*	22	-5	-14
O=S(=O)(c1cc(Cl)cc(Cl)c1)N1Cc2cc(N3CCOCC3)ccc2-n2nncc2C1	x	x	x	x	-1	x	x	x	x
CCC12C=CCN3CCC4(c5cc(Br)c(OC)cc5N(C)C4C(O)(C(=O)OC)C1OC(C)=O)C32 (stereo not drawn)	x	1	-17	-9	-2	11	x	x	x
CC=C(CC)C1(CCC)C(=O)NC(=S)NC1=O	x	0	x	x	0	-8	x	x	x
COc1cc2c(cc1OC)C1C(=O)c3ccc4c(c3OC1CO2)CC(C(C)C)O4 (stereo not drawn)	x	-2	x	x	103*	85*	89*	47*	37*	MPTP counter=88*
Cc1ccc(N2C(=O)NC(=O)/C(=C\c3cc(C)n(-c4sc5c(c4C#N)CCCC5)c3C)C2=O)cc1	2	-3	-1	27	8	59*	53*	42*	-45
CCC1(OC(=O)CN)C(=O)OCc2c1cc1n(c2=O)Cc2cc3ccccc3nc2-1 (stereo not drawn)	92*	1	x	55	-1	82*	59*	59*	-83
CC[n+]1c(-c2ccccc2)c2cc(N)ccc2c2ccc(N)cc21	x	-1	x	x	4	-9	x	x	x
CC(=O)NC(Cc1ccc(N(CCCl)CCCl)cc1)C(=O)NCC(=O)NCC(=O)O (stereo not drawn)	9	3	12	-8	0	53	19	4	-2
O=C1NC(=S)N(c2ccccc2)C(=O)/C1=C/c1ccco1	-4	-1	-10	2	0	26	x	x	x
CSc1ncc(Cl)c(C(=O)O)n1	-10	4	9	-4	-5	54	34	-4	11
CCOP(=O)(Cc1cc(C#N)oc1C)OCC	-2	0	6	-5	0	-6	x	x	x
C/C(=N\Nc1cccc2ccccc12)c1c(O)n(Cc2ccccc2)c(=O)[nH]c1=O	3	1	11	11	0	57*	18	12	-7
c1ccc2c(CN3CCN(C4CCCCC4)CC3)c[nH]c2c1	5	-3	16	2	-1	5	x	x	x
CC(C)C(O)(C(=O)OCC1=CCN2CCC(O)C12)C(C)O (stereo not drawn)	x	x	x	x	0	x	x	x	x
C1=C(c2c[nH]c3ccccc23)CCN(Cc2ccccc2)C1	0	0	25	-1	4	55*	20	20	-50
CCOP(=O)(OCC)C(O)c1cccc([N+](=O)[O-])c1 (stereo not drawn)	-6	0	0	-1	0	58*	12	25*	-34
SMILES	Beta cell apopt	GRIN3A LBD mod	Mdm2-MdmX inh	CSC inhib	MPTP inh	Gli-Sufu antag	Gli-Sufu confirm	SufuKO cytotox	Wnt3a counter	others
Brc1ccc(Oc2ccc(Br)cc2Br)c(Br)c1	6	-1	11	29	2	-5	x	x	x
CCOc1ccc(-c2cc(C)[n+](CCO)c(-c3ccc(OCC)cc3)c2)cc1	37	0	21	x	-1	64*	60*	34*	-47
COC(=O)C1=C(c2ccc(F)cc2OCc2ccccc2)C[C@@H]2CC[C@H]1N2C(=O)NCCOc1ccccc1	2	1	37	19	20	19	x	x	x
CCOP(=O)(CCP(=O)(OCC)OCC)OCC.C[CH2][Sn]([Cl])([Cl])[CH2]C	x	0	x	x	-1	63*	63*	14	-25
CC(=O)c1cn(Cc2ccccc2C#N)c2ccccc12	x	1	-4	x	77*	59*	63*	18	34*	MPTP counter=90*
O=C(CCN1CC1)OCCOC(=O)CCN1CC1	x	0	x	x	2	4	x	x	x
CCOc1ccc(-n2c(O)c(C=Nc3ccc(N(CC)CC)cc3)c(=O)[nH]c2=O)cc1	x	-5	1	x	2	97*	11	17	-12
N/C(=N\N=C\c1ccc(O)cc1O)N[N+](=O)[O-]	1	-23	-52	-1	-1	55*	14	15	42*
CC[C@@H](O)C[C@H]1CCC[C@@]2(C[C@@H]3OC(=O)/C=C/[C@@](C)(O)[C@@H](O)[C@H](C)[C@@H](O)[C@H](OC4CCC(N(C)C)C(C)O4)[C@@H](O)[C@](C)(O)CCCCC/C=C/[C@@H]4CC(C)(C)O[C@@]4(O)C[C@H](O2)[C@H]3C)O1 (stereo partly drawn)	x	0	x	x	-1	89*	89*	20	22
CC[N+](CC)(CC)CCCOC(=O)C(O)(c1ccccc1)C1CCCCC1 (stereo not drawn)	-3	1	-9	-2	-1	16	x	x	x
NC(=O)CN1CCCC1=O	x	3	4	-11	0	-37	x	x	x
CC1=CC2OC3CC4OC(=O)C=CC=CC(=O)OCCC(C)C(O)C(=O)OCC2(CC1O)C4(C)C31CO1 (stereo not drawn)	x	2	x	x	0	88*	96*	82*	104*
